By inhibition is commonly meant the relative decrease from the control value, in per cent.

The whole screen tested about 340,000 compounds, of which about 1,000 (0.29%) were called active. Rule as the data show it: inconclusive = inhibition above about 29% without an active follow-up result; inactive = below that. Not all results are given here. Potency and affinity values are given separately.

The experiment concerns the target Genome polyprotein (Dengue virus type 2 (strain 16681-PDK53)) (UniProt P29991). The experiment is described as follows: Dengue-2 NS5 methyltransferase inhibitors, primary screen, biochemical, confirmation dose response (AID 588689). To be noted: Dengue-2 NS5 methyltransferase capping enzyme assay, at 25 µM, stronger effect = higher value.
Setting [1] is: measured here: pilot screen replicate inhibition.

Turning to `N=C1c2ccccc2CN1NC(=O)CC12CC3CC(CC(C3)C1)C2`, the inhibition was -6.39% (inactive). Take `COc1ccc(NCc2nnc(SCC#N)n2-c2ccccc2OC)cc1`: the inhibition was 4.71% (inactive).

In the case of `O=C(COC(=O)COc1ccccc1)NC12CC3CC(CC(C3)C1)C2`, the inhibition is 3.65% (inactive). For the compound `CC1=CC(C)(C)N(C(=O)CN2C(=O)CCC2=O)c2ccccc21`, the inhibition is 4.64% (inactive). Same read-out and setting: with `C/C(=N\OCC(=O)Nc1cc(C)cc(C)c1)c1ccc2c(c1)OCCO2` the figure was -2.91% (inactive). Still for that read-out and setting: in the case of `O=C1COC(c2ccccc2O)=NN1CCCl` it was 4.57% (inactive); in that of `O=C(CN1C(=O)NC2(CCCC2)C1=O)OCCOc1ccc(Br)cc1`, -1.44% (inactive); in that of `CCOC(=O)[C@H](C)N1[C@H](C)[C@H](c2ccccc2)Oc2ccc(Cl)cc2S1(=O)=O`, -5.21% (inactive).

Regarding `Cc1ccc2cc(C=O)c(N(C)C)nc2c1`, the inhibition is 1.3% (inactive). For `Cc1ccc2cc(C=O)c(Cl)nc2c1`, the inhibition is -3.88% (inactive). The same measure, in the same setting: with `COc1ccc(C(=O)NC2CCCCCCC2)cc1OC` the figure was -1.55% (inactive); with `CN=c1scc(C)n1/N=C/c1ccc(O)cc1O`, 2.07% (inactive); with `CN=c1scc(-c2cccs2)n1/N=C/c1ccccc1O`, -0.73% (inactive). On the same count and under the same terms, in the case of `CN=c1scc(-c2ccco2)n1/N=C/c1ccc(O)c(O)c1` it was -2.15% (inactive); in that of `CN=c1scc(-c2ccccc2F)n1/N=C/c1ccc(O)c(O)c1O`, 26.9% (inactive); in that of `CCN=c1scc(-c2ccco2)n1/N=C/c1ccc(O)cc1`, 4.53% (inactive). For the compound `CCN=c1scc(C)n1/N=C/c1ccsc1`, the inhibition was 2.4% (inactive). The same measure, in the same setting: in the case of `CC(C)N=c1scc(-c2cccs2)n1/N=C/c1ccc(O)c(O)c1O` it was 16.7% (inactive); in that of `CCN=c1scc(C)n1/N=C/c1cc(Br)c(O)c(Br)c1`, 9.36% (inactive). Turning to `COc1ccc(S(=O)(=O)NCCCN2CCCC2=O)cc1OC`, the inhibition is -6.1% (inactive). As to `CC(C)(C)[C@@H]1C=C(C(=O)O)[C@H](c2ccc(Cl)cc2)N1S(=O)(=O)c1ccccc1`, the inhibition was -3.97% (inactive). The inhibition under setting [1] is -4.61%. Regarding `Cn1c(SCC(=O)Nc2ccccc2)nc2c([nH]c3ccccc32)c1=O`, the inhibition was -11.1% (inactive).

For `Nc1ccn([C@@H]2O[C@H](CNC(=O)[C@@H](Cc3cccnc3)NC=O)[C@@H](O)[C@H]2O)c(=O)n1`, the inhibition was -7.38% (inactive). The same measure, in the same setting: in the case of `Cc1cc2nc(C)c3c(n2n1)CCC3` it was -6.57% (inactive); in that of `Nn1c(COc2ccccc2F)nnc1SCC(=O)NC1CCCC1`, -8.38% (inactive). On the same count and under the same terms, in the case of `O=C1c2ccccc2NC(c2ccc(-c3ccc(F)cc3)o2)N1O` (centres undefined) it was 13.4% (inactive); in that of `Cc1c(C(=O)O)cccc1-c1ccc(/C=C2/NC(=O)N(c3ccccc3)C2=O)o1`, -1.55% (inactive). The same measure, in the same setting: in the case of `CN1C(=O)/C(=C/c2ccc(-c3ccccc3[N+](=O)[O-])o2)SC1=Nc1ccc(Cl)c(C(=O)O)c1` it was 24.5% (inactive); in that of `O=C(O)c1ccccc1-c1ccc(/C=C2\SC(=O)N(c3ccccc3)C2=O)o1`, 25.1% (inactive). Take `CC1=NN(c2ccc(Cl)c(C(=O)O)c2)C(=O)C1`: the inhibition is 10.9% (inactive).

Regarding `CCCOC(=O)c1cc(-c2ccc(/C=C3/C(=O)N(C)C(=O)C(C#N)=C3C)o2)ccc1Cl`, the inhibition was -12.3% (inactive). Further, the inhibition under setting [1] is -8.18%. With `CC1=NN(c2ccc(C)cc2)C(=O)/C1=C/c1ccc(-c2cc([N+](=O)[O-])ccc2O)o1`, the inhibition was 21.8% (inactive). Take `Cc1ccc(CN2C(=O)N/C(=C/c3ccc(-c4ccc(C(=O)O)cc4)o3)C2=O)cc1`: the inhibition was 14.9% (inactive). The same measure, in the same setting: in the case of `CCOC(=O)c1cc(-c2ccc(/C=N\n3cnnc3)o2)ccc1Cl` it was -3.91% (inactive). The same measure, in the same setting: in the case of `O=C(Nc1ccccc1N1CCCCC1)c1cc(S(=O)(=O)N2CCOCC2)ccc1Cl` it was -0.73% (inactive). Still for that read-out and setting: in the case of `C#CC[N+](C)(C)CC#Cc1ccccc1` it was -1.48% (inactive); in that of `O=C1CC(c2ccccc2)CC(O)=C1C=NCc1ccc(Cl)c(Cl)c1` (centres undefined), 3.34% (inactive).

As to `CC1(C)CC(=O)C(C(N)=NC(=O)c2ccccc2)=C(O)C1`, the inhibition was 0% (inactive).

On to `CC(=O)c1c(C)[nH]c(C(=O)OCC(=O)N2CCc3ccccc32)c1C`, for which the inhibition is -4.77% (inactive).

Consider `CCCCc1cc(=O)oc2cc(OCC(=O)N3CCc4ccccc43)ccc12`, for which the inhibition is -4.8% (inactive).

Consider `CCc1ccc(N2C(=O)CC(Cn3nc(C)cc3C)C2=O)cc1` (centres undefined), for which the inhibition is -5.48% (inactive).

For the compound `CN(C)S(=O)(=O)c1cccc(NC(=O)/C=C/c2ccc(S(=O)(=O)N3CCOCC3)cc2)c1`, the inhibition is -0.74% (inactive). With `COC(=O)c1ccccc1-c1ccc(/C=C2\C(=O)N(c3ccccc3)N=C2c2ccccc2)o1`, the inhibition is 1.6% (inactive). Turning to `CCOC(=O)c1ccc(N2N=C(C)/C(=C/C=C/c3ccco3)C2=O)cc1`, the inhibition is 10.2% (inactive). The same measure, in the same setting: in the case of `CC1=NN(c2ccc(C(=O)O)cc2)C(=O)/C1=C/c1ccc(-c2ccccc2F)o1` it was 51.9% (inactive). Same read-out and setting: with `CC1=NN(c2cccc(C(=O)O)c2)C(=O)/C1=C\C=C\c1ccco1` the figure was 19.1% (inactive); with `O=C(c1ccccc1[N+](=O)[O-])N1CCCC(C(=O)N2CCCCCC2)C1` (centres undefined), 0% (inactive). The same measure, in the same setting: with `O=C(Nc1ccc(F)cc1)c1nc(S(=O)(=O)Cc2ccccc2)ncc1Cl` the figure was -51.9% (inactive); with `CCc1ccc(NC(=O)c2nc(S(=O)(=O)Cc3ccccc3)ncc2Cl)cc1`, -51.9% (inactive).

Regarding `CCCSc1nnc(NC(=O)c2nc(SC)ncc2Cl)s1`, the inhibition was 0% (inactive). Still for that read-out and setting: with `C=CCSc1nnc(NC(=O)c2nc(SCC)ncc2Cl)s1` the figure was -6.43% (inactive). On the same count and under the same terms, in the case of `COc1ccc([N+](=O)[O-])cc1NC(=O)CCN1CCOCC1` it was -1.96% (inactive); in that of `COc1ccc(N(CC(=O)N/N=C/c2ccc(-c3ccc([N+](=O)[O-])cc3)o2)S(=O)(=O)c2ccc(C)cc2)cc1Cl`, -4.14% (inactive); in that of `O=C(c1ccc(N2C(=O)c3ccccc3C2=O)cc1)N1CCN(S(=O)(=O)c2ccccc2F)CC1`, -0.55% (inactive).

Take `O=C(CCC(=O)Nc1cccc(Cl)c1)N/N=C/c1cc([N+](=O)[O-])ccc1O`: the inhibition was -2.94% (inactive). The same measure, in the same setting: in the case of `CN1CCCC(OC(=O)c2ccc(C(C)(C)C)cc2)C1` (centres undefined) it was -4.27% (inactive). Consider `CCOC(=O)C1C(=O)CC(C)(O)C(C(=O)OCC)C1c1cccc(OC)c1` (centres undefined), for which the inhibition was -3.38% (inactive). On the same count and under the same terms, in the case of `CCNCc1cc(OCC)c(OCC(=O)NCCc2ccccc2)cc1Cl` it was -2.77% (inactive).

Consider `CCCn1c(N)c(C(=O)CSc2nc3ncc(Cl)cc3[nH]2)c(=O)[nH]c1=O`, for which the inhibition was -2.94% (inactive). As to `Cc1ccc([C@H]2C(C(=O)O)=CC[C@@H](c3cccc(Cl)c3)N2S(=O)(=O)c2ccc(C)cc2)cc1`, the inhibition is 16.6% (inactive). For the same compound, the inhibition under setting [1] came out at 2.77%. For the compound `Cc1ccc(S(=O)(=O)N2[C@@H](c3cccc(Cl)c3)C(C(=O)O)=CC[C@H]2c2ccc(Cl)cc2)cc1`, the inhibition is 20.7% (inactive).

Turning to `COc1ccc([C@@H]2CC=C(C(=O)O)[C@H](c3cccc(Cl)c3)N2S(=O)(=O)c2ccc(Cl)cc2)cc1`, the inhibition was 16% (inactive).

Take `Cc1ccc(S(=O)(=O)N2[C@@H](c3ccccc3)C(C(=O)O)=CC[C@H]2c2cccc(Cl)c2)cc1`: the inhibition was -2.4% (inactive). As for `Cc1ccc(S(=O)(=O)N2[C@@H](c3ccccc3)C(C(=O)O)=CC[C@H]2c2ccc(C(C)C)cc2)cc1`, the inhibition was 21.6% (inactive). The same measure, in the same setting: in the case of `Cc1ccc(S(=O)(=O)N2[C@@H](c3ccc(Cl)cc3)C(C(=O)O)=CC[C@H]2c2ccc(C(C)C)cc2)cc1` it was 25.9% (inactive); in that of `Cc1ccc(S(=O)(=O)N2[C@@H](c3ccc(Cl)cc3)C(C(=O)O)=CC[C@H]2c2cccc(Cl)c2)cc1`, 22.7% (inactive). On the same count and under the same terms, with `Cc1ccc(S(=O)(=O)N2[C@@H](c3cccc(Cl)c3)C(C(=O)O)=CC[C@H]2c2cccc(C)c2)cc1` the figure was 20.8% (inactive); with `O=C(NCCCN1CCCC1=O)c1cccc(N2CCCC2=O)c1`, -1.47% (inactive); with `CN(C)S(=O)(=O)c1ccc(C(=O)OCC(=O)c2ccc(OC(F)F)cc2OC(F)F)cc1`, 2.08% (inactive). On the same count and under the same terms, in the case of `CCCN1CCN(C(=O)c2ccc(CS(=O)c3ccc(F)cc3)o2)CC1` (centres undefined) it was -6.18% (inactive); in that of `O=S(=O)(NCc1cccc(C(F)(F)F)c1)NCc1ccccc1F`, -7.25% (inactive). With `CCn1c(SCc2nc3ccccc3c(=O)[nH]2)nnc1-c1ccncc1`, the inhibition was 3.13% (inactive). Besides, under setting [1], the inhibition is -0.31%. As to `CCCCn1c(N)c(N(CCOC)C(=O)CCc2ccc(OC)cc2)c(=O)[nH]c1=O`, the inhibition is -2.18% (inactive). On the same count and under the same terms, in the case of `Cc1ccc(Cc2nc(-c3ccncc3)no2)cc1` it was -1.78% (inactive); in that of `CN(C)Cc1cc(O)c(CN(C)C)cc1O`, 24.7% (inactive); in that of `CCN(CC)Cc1cc(C(C)=O)ccc1O`, -1.36% (inactive). On the same count and under the same terms, with `COc1ccc(N=Nc2ccc(N)nc2N)cc1` the figure was 1.3% (inactive). Still for that read-out and setting: in the case of `Nc1nc(N)c(N=Nc2ccc(C(=O)O)cc2)c(N)n1` it was 0.65% (inactive); in that of `COc1cc2cc(CCCOC(=O)c3ccc(Br)cc3)oc(=O)c2cc1OC`, 8.18% (inactive). For the compound `COc1cc(C(CC(=O)Nc2ccc(C)cn2)N2Cc3ccccc3C2=O)cc(OC)c1OC` (centres undefined), the inhibition is -5.88% (inactive). Consider `Cc1ccc(C(=O)C(C)OC(=O)C2CCN(c3ccc(C(F)(F)F)cn3)CC2)cc1` (centres undefined), for which the inhibition is -0.72% (inactive). On the same count and under the same terms, with `CNC(=O)C1CC(=O)N(CCc2ccc(C)cc2)C1` (centres undefined) the figure was -3.31% (inactive). Same read-out and setting: in the case of `Cc1noc(C(=O)Nc2ccccc2C(F)(F)F)c1Cl` it was -9.68% (inactive); in that of `Cc1ccc(S(=O)(=O)NN2C(=O)/C(=C\c3ccc(Cl)cc3)SC2=S)cc1`, -1.66% (inactive).

Take `COc1ccc(/C=C2/SC(=S)N(NS(=O)(=O)c3ccccc3)C2=O)cc1`: the inhibition is 21.2% (inactive).

Take `COc1ccc(/C=C2/SC(=S)N(n3c(C)ccc3C)C2=O)cc1`: the inhibition was -3.19% (inactive). Still for that read-out and setting: with `CC(=O)NN1C(=O)/C(=C\c2ccc(C)cc2)SC1=S` the figure was -6.43% (inactive). Same read-out and setting: with `O=C1/C(=C/c2ccc(O)c(O)c2)SC(=S)N1Nc1ccccc1` the figure was -21.8% (inactive); with `O=C(Cc1ccccc1)NN1C(=O)/C(=C/c2ccc(C(=O)O)cc2)SC1=S`, 27% (inactive). Same read-out and setting: with `O=C(O)c1ccc(/C=C2\SC(=S)N(NC(=O)c3ccccc3)C2=O)cc1` the figure was 8.49% (inactive).

Source of the values: PubChem BioAssay AID588689 (Southern Research Specialized Biocontainment Screening …, 2011).
